Measurements taken from PubChem BioAssay (NCATS).
Records with an inconclusive call do not appear. Active and inactive are the calls of the source. The call rests on the fitted dose curve; in most records, active means well fitted curve in the direction sought with a large enough effect; inconclusive means small, poorly fitted or top-dose-only effect, or another doubt; inactive means no such curve, though single readings can be large; an effect the other way counts as inactive or inconclusive. *1 amine or outer side, *2 acyl side, *3 side chain or, on linkers, in order; H or OH if unused. Where a SMILES comes first, the peptide text is derived from it. Bridges are numbered along the chain shown (N, C = ends). [ ]: non-standard residue; d: D form. The star is where a group is joined. ξ: configuration not given here. X10 = NC1=NCCC(C(N[*:1])C(=O)[*:2])N1; ΔAla(3-NHCONH2) = NC(=O)NC=C(N)C(=O)O; ξβ3hOrn = NCCCC(N)CC(=O)*; Dap = NC[CH](N)C(=O)O

Legend:
MKL-1 = assay: qHTS assay to identify novel small-molecules to repurpose for Merkel cell carcinoma treatment (AID 1296009); settings: MCC and control cell lines, CellTiter-Glo viability, 72 h; series mostly up to 46 µM; further: nearly all actives have a fitted effect of over 60% in size
Procedure, shortened: (§1)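 After compound transfer in DMSO, plates were kept 72 hr at 37 degree celsius. Luminescent ATP signal from CellTiter-Glo served as viability measure, normalized against DMSO and no-cell controls.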

MKL-2 = assay: as above; settings: MCC and control cell lines, CellTiter-Glo viability, 72 h; series mostly up to 46 µM
Procedure, shortened: as §1

UISO = assay: as above; settings: MCC and control cell lines, CellTiter-Glo viability, 72 h; series mostly up to 46 µM
Procedure, shortened: as §1

WaGa = assay: as above; settings: MCC and control cell lines, CellTiter-Glo viability, 72 h; series mostly up to 46 µM
Procedure, shortened: as §1

C33A = assay: Primary qHTS to identify gynecologic anti-cancer compounds using libraries of approved drugs and bioactive compounds (AID 1345084); settings: Gynecologic cancer cell panel viability, ATPlite luminescence, 48 h; series mostly up to 57.5 µM; further: nearly all actives have a fitted effect of over 55% in size
Procedure, shortened: (§2)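 Cells, 1,000 per well, were allowed to settle for 16 h at 37 C before compound addition. Five concentrations were tested for 48 h, and viability was read by ATPlite luminescence after 15 min at room temperature.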

CAOV3 = assay: as above; settings: Gynecologic cancer cell panel viability, ATPlite luminescence, 48 h; series mostly up to 57.5 µM
Procedure, shortened: as §2

CASKI = assay: as above; settings: Gynecologic cancer cell panel viability, ATPlite luminescence, 48 h; series mostly up to 57.5 µM
Procedure, shortened: as §2

Es-2 = assay: as above; settings: Gynecologic cancer cell panel viability, ATPlite luminescence, 48 h; series mostly up to 57.5 µM
Procedure, shortened: as §2

HeLa = assay: as above; settings: Gynecologic cancer cell panel viability, ATPlite luminescence, 48 h; series mostly up to 57.5 µM
Procedure, shortened: as §2
On the % scale 0 is the no-effect control and ±100 the full control effect.

NCCCC(N)CC(=O)NCC1NC(=O)C(CO)NC(=O)C(N)CNC(=O)C(C2CCN=C(N)N2)NC(=O)C(=CNC(N)=O)NC1=O (stereo not drawn) (H-[Dap]S[Dap](ξβ3hOrn)[ΔAla(3-NHCONH2)][X10]; lactam 1-C; configuration not given here)
inactive: activity change, negative = cytotoxicity (MKL-1) 3.4% [at 0.597 µM] | activity change, negative = cytotoxicity (MKL-2) 1.36% [at 0.597 µM] | activity change, negative = cytotoxicity (UISO) 24.3% [at 0.597 µM] | activity change, negative = cytotoxicity (WaGa) 13.5% [at 0.597 µM] | activity change, negative = cytotoxicity (C33A) 15.1% [at 0.462 µM] | activity change, negative = cytotoxicity (CAOV3) 10.4% [at 0.462 µM] | activity change, negative = cytotoxicity (CASKI) 9.08% [at 0.462 µM] | activity change, negative = cytotoxicity (Es-2) -0.941% [at 0.462 µM] | activity change, negative = cytotoxicity (HeLa) -1.14% [at 0.462 µM]

CCc1cc(S(=O)(=O)O)c2cc(C(C)C)cccc1-2
inactive: Potency (MKL-1) | Potency (MKL-2) | Potency (UISO) | Potency (WaGa) | Potency (C33A) | Potency (CAOV3) | Potency (CASKI) | Potency (Es-2) | Potency (HeLa)

NS(=O)(=O)c1cc2c(cc1Cl)CN(C1CCCCC1)C2=O
inactive: Potency (MKL-1) | Potency (MKL-2) | Potency (UISO) | Potency (WaGa) | Potency (C33A) | Potency (CAOV3) | Potency (CASKI) | Potency (Es-2) | Potency (HeLa)

C[C@@]12CCC[C@H]1[C@@H]1CC[C@H]3C[C@@H](O)CC[C@]3(C)[C@H]1CC2
inactive: Potency (MKL-1) | Potency (MKL-2) | Potency (UISO) | Potency (WaGa) | Potency (C33A) | Potency (CAOV3) | Potency (CASKI) | Potency (Es-2) | Potency (HeLa)

CCCC(=O)Nc1ccc(O)c(C(C)=O)c1
inactive: Potency (MKL-1) | Potency (MKL-2) | Potency (UISO) | Potency (WaGa) | Potency (C33A) | Potency (CAOV3) | Potency (CASKI) | Potency (Es-2) | Potency (HeLa)

OC1(c2ccc(Cl)cc2)CCNCC1
inactive: Potency (MKL-1) | Potency (MKL-2) | Potency (UISO) | Potency (WaGa) | Potency (C33A) | Potency (CAOV3) | Potency (CASKI) | Potency (Es-2) | Potency (HeLa)

O=C(O)Cn1cnnn1
inactive: Potency (MKL-1) | Potency (MKL-2) | Potency (UISO) | Potency (WaGa) | Potency (C33A) | Potency (CAOV3) | Potency (CASKI) | Potency (Es-2) | Potency (HeLa)

CCOC(=O)NNc1nncc2ccccc12
inactive: Potency (MKL-1) | Potency (MKL-2) | Potency (UISO) | Potency (WaGa) | Potency (C33A) | Potency (CAOV3) | Potency (CASKI) | Potency (Es-2) | Potency (HeLa)

O=C1CC2(CCCC2)CC(=O)N1CCNCC1COc2ccccc2O1 (configuration not stated)
inactive: Potency (MKL-1) | Potency (MKL-2) | Potency (UISO) | Potency (WaGa) | Potency (C33A) | Potency (CAOV3) | Potency (CASKI) | Potency (Es-2) | Potency (HeLa)

CNC(=O)c1cnn(-c2nc(N)c3ncn([C@@H]4O[C@H](CO)[C@@H](O)[C@H]4O)c3n2)c1
inactive: Potency (MKL-1) | Potency (MKL-2) | Potency (UISO) | Potency (WaGa) | Potency (C33A) | Potency (CAOV3) | Potency (CASKI) | Potency (Es-2) | Potency (HeLa)

Nc1ccc(C(=O)OCC(O)CO)cc1 (configuration not stated)
inactive: Potency (MKL-1) | Potency (MKL-2) | Potency (UISO) | Potency (WaGa) | Potency (C33A) | Potency (CAOV3) | Potency (CASKI) | Potency (Es-2) | Potency (HeLa)

COC(=O)c1ccc(NC(C)=O)cc1OC
inactive: Potency (MKL-1) | Potency (MKL-2) | Potency (UISO) | Potency (WaGa) | Potency (C33A) | Potency (CAOV3) | Potency (CASKI) | Potency (Es-2) | Potency (HeLa)

C1N2CN3CN1CN(C2)C3
inactive: Potency (MKL-1) | Potency (MKL-2) | Potency (UISO) | Potency (WaGa) | Potency (C33A) | Potency (CAOV3) | Potency (CASKI) | Potency (Es-2) | Potency (HeLa)

O=C(O)c1[nH]n(-c2ccc(S(=O)(=O)O)cc2)c(=O)c1N=Nc1ccc(S(=O)(=O)O)cc1
inactive: Potency (MKL-1) | Potency (MKL-2) | Potency (UISO) | Potency (WaGa) | Potency (C33A) | Potency (CAOV3) | Potency (CASKI) | Potency (Es-2) | Potency (HeLa)

O=C(O)Cc1ccccc1Oc1ccc(Cl)cc1Cl
inactive: Potency (MKL-1) | Potency (MKL-2) | Potency (UISO) | Potency (WaGa) | Potency (C33A) | Potency (CAOV3) | Potency (CASKI) | Potency (Es-2) | Potency (HeLa)

O=C(CCCl)NCCc1ccccc1
inactive: Potency (MKL-1) | Potency (MKL-2) | Potency (UISO) | Potency (WaGa) | Potency (C33A) | Potency (CAOV3) | Potency (CASKI) | Potency (Es-2) | Potency (HeLa)

C/C(=N\O)[C@@H](C)NCC(C)(C)CN[C@H](C)/C(C)=N/O
inactive: Potency (MKL-1) | Potency (MKL-2) | Potency (UISO) | Potency (WaGa) | Potency (C33A) | Potency (CAOV3) | Potency (CASKI) | Potency (Es-2) | Potency (HeLa)

CC(C)C[C@@H]1[C@H](c2ccccc2)OC(=O)N1CCCN1CCCCCC1
inactive: Potency (MKL-1) | Potency (MKL-2) | Potency (UISO) | Potency (WaGa) | Potency (C33A) | Potency (CAOV3) | Potency (CASKI) | Potency (Es-2) | Potency (HeLa)

Oc1ccccc1-c1nnco1
inactive: Potency (MKL-1) | Potency (MKL-2) | Potency (UISO) | Potency (WaGa) | Potency (C33A) | Potency (CAOV3) | Potency (CASKI) | Potency (Es-2) | Potency (HeLa)

N[C@@H](Cc1cc(I)c(O)c(I)c1)C(=O)O
inactive: Potency (MKL-1) | Potency (MKL-2) | Potency (UISO) | Potency (WaGa) | Potency (C33A) | Potency (CAOV3) | Potency (CASKI) | Potency (Es-2) | Potency (HeLa)

CCOC(=O)[C@H](CCc1ccccc1)N[C@@H](C)C(=O)N(CC(=O)O)C1Cc2ccccc2C1
inactive: Potency (MKL-1) | Potency (MKL-2) | Potency (UISO) | Potency (WaGa) | Potency (C33A) | Potency (CAOV3) | Potency (CASKI) | Potency (Es-2) | Potency (HeLa)

COC(=O)C1=C(C)NC(C)=C(C(=O)OCCc2ccc(N3CCN(C(c4ccccc4)c4ccccc4)CC3)cc2)C1c1cccc([N+](=O)[O-])c1 (configuration not stated)
inactive: Potency (MKL-1) | Potency (MKL-2) | Potency (UISO) | Potency (WaGa) | Potency (C33A) | Potency (CAOV3) | Potency (CASKI) | Potency (Es-2) | Potency (HeLa)

O=C(CCCCC(=O)Nc1c(I)cc(I)c(C(=O)O)c1I)Nc1c(I)cc(I)c(C(=O)O)c1I
inactive: Potency (MKL-1) | Potency (MKL-2) | Potency (UISO) | Potency (WaGa) | Potency (C33A) | Potency (CAOV3) | Potency (CASKI) | Potency (Es-2) | Potency (HeLa)
